From PubChem BioAssay
The source made the active and inactive calls.

How the values were obtained:
[1] = target: Albumin (Bos taurus) (UniProt P02769); assay: bovine serum albumin binders on microarray, profiling panel, artefact control for SMM control protein annotation, biochemical, small-molecule microarray, Alexa647 label, 635/667 nm fluorescence (AID 1118); details: BSA-A647 binding, fluorescence 635 nm, higher = more signal;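 note: score merges 667 nm emission intensity and signal-to-noise per printed compound spot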
Albumin (Bos taurus), sequence (P02769 whole entry, looked up): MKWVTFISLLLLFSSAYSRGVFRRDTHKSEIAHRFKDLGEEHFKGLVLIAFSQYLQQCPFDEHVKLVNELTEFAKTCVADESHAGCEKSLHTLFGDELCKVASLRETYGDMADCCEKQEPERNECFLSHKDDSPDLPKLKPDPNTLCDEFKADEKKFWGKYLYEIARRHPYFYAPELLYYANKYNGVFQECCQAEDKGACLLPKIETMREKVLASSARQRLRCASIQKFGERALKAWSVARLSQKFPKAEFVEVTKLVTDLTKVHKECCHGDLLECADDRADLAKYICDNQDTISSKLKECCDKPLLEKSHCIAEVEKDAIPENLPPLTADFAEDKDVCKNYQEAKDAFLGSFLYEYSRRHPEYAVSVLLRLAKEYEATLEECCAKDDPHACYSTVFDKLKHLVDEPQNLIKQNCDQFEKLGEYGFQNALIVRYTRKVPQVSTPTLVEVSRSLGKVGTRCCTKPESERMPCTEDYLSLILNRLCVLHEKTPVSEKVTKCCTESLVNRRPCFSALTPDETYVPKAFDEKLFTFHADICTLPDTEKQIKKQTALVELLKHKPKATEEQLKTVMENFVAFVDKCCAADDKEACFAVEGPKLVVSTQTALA

[2] = small-molecule microarray binders of probe aXIP, primary screen, biochemical, NeuroSMM set, 635/667 nm fluorescence (AID 1119); details: higher = more signal, called active from +8 up or from −8 down;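 note: probe is the protein aXip251-270 applied at 1 µg/mL to compound-printed slides; binding of probe to printed compounds measured as 667 nm fluorescence plus signal to noise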
[3] = small-molecule binders of probe aNOTCH3, primary screen, biochemical, small-molecule microarray, 635/667 nm fluorescence (AID 1120); details: higher = more signal;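 note: probe is a biotin-tagged antibody raised against NOTCH3 rather than NOTCH3 protein; score merges spot fluorescence near 667 nm with spot signal to noise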
[4] = small-molecule binders of probe aNOTCH2, primary screen, biochemical, small-molecule microarray, 635/667 nm fluorescence (AID 1121); details: higher = more signal;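 note: score merges feature fluorescence read at 667 nm with its signal to noise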
[5] = target: Carbonic anhydrase 2 (Homo sapiens) (UniProt P00918); assay: CAII small-molecule binders, profiling panel, biochemical, small-molecule microarray, Alexa647-labelled CAII (AID 1122); details: CAII-A647 binding fluorescence, higher = more signal
[6] = COS7 lysate on small-molecule microarray, probe aHis, 635 nm (AID 1123); details: COS7 cell lysate, fluorescence, higher = more signal;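 note: z-score combines 667nm fluorescence intensity with signal-to-noise per printed compound spot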
[7] = compound binding in COS7 lysate, probe aLAP1, primary screen, cell lysate, small-molecule microarray (AID 1124); details: probe aLAP1, fluorescence, higher = more signal;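 note: lysate comes from COS7 cells expressing LAP1 and is applied at 0.3 µg/mL; score merges spot fluorescence near 667 nm with signal-to-noise over triplicate slides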
[8] = system: Sam68 (KHDRBS1); assay: Sam68 small-molecule binders, primary screen, biochemical, small-molecule microarray, 635 nm fluorescence (AID 1125); details: small-molecule microarray binding, higher = more signal;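 note: score merges 667 nm channel intensity with signal to noise over triplicate slides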
[9] = system: Chordin-like protein 2 (CHRDL2); assay: CHRDL2 small-molecule binders, primary screen, biochemical, small-molecule microarray, 635 nm fluorescence (AID 1126); details: small-molecule microarray binding, fluorescence 635 nm; higher = more signal;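 note: printed compound slides probed with Chrdl2 protein at 4 µg/mL for 1 h at 4 C; score merges 667 nm emission intensity with signal to noise over three replicate slides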
[10] = target: Concanavalin-A (Canavalia ensiformis) (UniProt P02866); assay: ConA small-molecule binders, primary screen, artefact control for SMM control protein annotation, biochemical, small-molecule microarray, Alexa647 label, 635 nm (AID 1127); details: ConA-A647 binding fluorescence, higher = more signal;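 note: z combines 667 nm emission intensity with signal-to-noise across three replicate slides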
Concanavalin-A (Canavalia ensiformis), sequence (P02866 whole entry, looked up): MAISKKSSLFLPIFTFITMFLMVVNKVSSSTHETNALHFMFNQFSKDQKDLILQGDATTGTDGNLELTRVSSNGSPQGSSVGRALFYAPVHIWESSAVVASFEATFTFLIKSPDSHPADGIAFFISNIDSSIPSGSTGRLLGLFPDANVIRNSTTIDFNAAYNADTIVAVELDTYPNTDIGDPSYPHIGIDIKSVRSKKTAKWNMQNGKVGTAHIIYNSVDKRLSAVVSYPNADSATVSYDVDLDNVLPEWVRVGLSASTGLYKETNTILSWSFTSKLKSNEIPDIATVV

[11] = anti-His antibody binders, primary screen, artefact control for SMM control protein annotation, biochemical, small-molecule microarray, 635 nm fluorescence (AID 1128); details: anti-His Alexa647 antibody binding, higher = more signal;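 note: score merges feature fluorescence with signal-to-noise for each printed compound spot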
[12] = system: Human papillomavirus type 1a E7 protein (residues 1-88); assay: HPV1a E7 small-molecule binders, primary screen, biochemical, small-molecule microarray, residues 1-88, 635 nm (AID 1129); details: small-molecule microarray binding, fluorescence 635 nm; higher = more signal
[13] = target: Focal adhesion kinase 1 (Homo sapiens) (UniProt Q05397); assay: small-molecule microarray binders of FAK, primary screen, biochemical, 635/667 nm fluorescence, BSA, DTT (AID 1130); details: PTK2 binding, 635 nm fluorescence, higher = more signal;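 note: composite of spot emission at 667 nm and signal to noise over triplicate slides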
Focal adhesion kinase 1 (Homo sapiens), sequence (Q05397 whole entry, looked up): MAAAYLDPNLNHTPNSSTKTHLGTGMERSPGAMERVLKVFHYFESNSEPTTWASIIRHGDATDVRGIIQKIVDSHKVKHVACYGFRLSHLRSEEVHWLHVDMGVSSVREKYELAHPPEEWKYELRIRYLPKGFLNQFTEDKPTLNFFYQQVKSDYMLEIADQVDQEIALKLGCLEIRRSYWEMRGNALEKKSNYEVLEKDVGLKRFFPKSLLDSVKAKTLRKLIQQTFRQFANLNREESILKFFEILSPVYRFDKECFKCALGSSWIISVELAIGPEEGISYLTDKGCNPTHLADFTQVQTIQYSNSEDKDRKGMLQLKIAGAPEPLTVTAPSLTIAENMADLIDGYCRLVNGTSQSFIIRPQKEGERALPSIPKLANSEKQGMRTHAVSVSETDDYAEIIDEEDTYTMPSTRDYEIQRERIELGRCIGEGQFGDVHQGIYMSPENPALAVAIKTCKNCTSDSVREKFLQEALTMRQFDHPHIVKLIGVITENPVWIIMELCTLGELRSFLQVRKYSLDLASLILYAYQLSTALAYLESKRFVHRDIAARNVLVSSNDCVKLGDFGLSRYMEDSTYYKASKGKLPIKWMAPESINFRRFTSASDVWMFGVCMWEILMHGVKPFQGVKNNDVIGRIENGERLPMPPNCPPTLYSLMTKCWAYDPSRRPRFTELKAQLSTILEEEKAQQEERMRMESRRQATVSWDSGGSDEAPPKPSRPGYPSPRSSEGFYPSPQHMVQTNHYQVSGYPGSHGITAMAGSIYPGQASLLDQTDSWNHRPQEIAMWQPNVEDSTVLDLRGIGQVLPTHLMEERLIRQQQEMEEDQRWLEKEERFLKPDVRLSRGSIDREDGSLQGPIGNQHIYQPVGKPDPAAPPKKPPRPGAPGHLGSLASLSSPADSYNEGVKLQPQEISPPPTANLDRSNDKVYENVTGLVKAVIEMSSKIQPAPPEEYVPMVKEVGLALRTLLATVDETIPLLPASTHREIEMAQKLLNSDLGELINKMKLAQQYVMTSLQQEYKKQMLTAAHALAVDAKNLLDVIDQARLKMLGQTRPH

[14] = system: Fibrinogen (Alexa647-labelled); assay: fibrinogen binders on compound microarrays, profiling panel, artefact control for SMM control-protein annotation, biochemical, small-molecule microarray, 635/667 nm fluorescence (AID 1131); details: fibrinogen-A647 binding fluorescence, higher = more signal;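 note: z-score merges 667 nm fluorescence with per-spot signal-to-noise over triplicate slides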
[15] = target: Follistatin (Homo sapiens) (UniProt P19883); assay: follistatin binders on small-molecule microarrays, primary screen, biochemical, small-molecule microarray, 635/667 nm fluorescence (AID 1132); details: FST binding, 635 nm fluorescence, higher = more signal
Follistatin (Homo sapiens), sequence (P19883 whole entry, looked up): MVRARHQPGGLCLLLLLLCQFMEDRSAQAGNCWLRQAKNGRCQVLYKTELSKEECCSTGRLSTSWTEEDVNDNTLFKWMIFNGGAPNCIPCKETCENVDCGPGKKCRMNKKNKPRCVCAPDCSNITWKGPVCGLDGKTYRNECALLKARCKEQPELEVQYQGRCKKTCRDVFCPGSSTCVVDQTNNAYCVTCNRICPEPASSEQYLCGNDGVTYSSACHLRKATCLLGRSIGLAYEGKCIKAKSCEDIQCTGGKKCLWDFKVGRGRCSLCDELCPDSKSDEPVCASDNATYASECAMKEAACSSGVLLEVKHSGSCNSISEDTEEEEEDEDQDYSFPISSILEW

[16] = target: Fibroblast growth factor 2 (Homo sapiens) (UniProt P09038); assay: FGF2 binders on small-molecule microarrays, primary screen, biochemical, small-molecule microarray, 635/667 nm fluorescence (AID 1133); details: small-molecule microarray binding, FGF2, fluorescence 635/667; higher = more signal
Fibroblast growth factor 2 (Homo sapiens), sequence (P09038 whole entry, looked up): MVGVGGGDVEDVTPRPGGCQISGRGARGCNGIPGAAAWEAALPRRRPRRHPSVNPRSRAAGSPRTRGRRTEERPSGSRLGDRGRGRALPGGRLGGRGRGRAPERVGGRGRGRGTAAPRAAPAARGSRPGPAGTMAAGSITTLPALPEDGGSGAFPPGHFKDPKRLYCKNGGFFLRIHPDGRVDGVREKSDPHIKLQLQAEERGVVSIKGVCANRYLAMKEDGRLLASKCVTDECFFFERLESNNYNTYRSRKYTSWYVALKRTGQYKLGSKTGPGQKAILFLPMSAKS

[17] = mitochondrial membrane potential change in A549 cells, profiling panel, cell-based, JC-1 fluorescence, basal, 24 h, 100 nL (AID 1138); details: higher = more signal;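 note: A549 lung adenocarcinoma cells under basal conditions with no added stimulus; test concentration not given here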
[18] = system: Lefty1; assay: Lefty1 binders on small-molecule microarrays, primary screen, biochemical, small-molecule microarray, 635/667 nm fluorescence (AID 1139); details: small-molecule microarray binding, fluorescence 635/667; higher = more signal
[19] = system: wheat germ agglutinin (Triticum aestivum), Alexa647-labelled; assay: wheat germ agglutinin binders on compound microarrays, profiling panel, artefact control for SMM control-protein annotation, biochemical, small-molecule microarray, 635/667 nm fluorescence (AID 1140); details: WGA-A647 binding, 635 nm fluorescence, higher = more signal;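 note: score merges 667 nm feature emission with signal to noise over triplicate slides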
[20] = target: Luciferin 4-monooxygenase (Photinus pyralis) (UniProt P08659); assay: firefly luciferase enzyme inhibitors, primary screen, biochemical, luminescence, purified enzyme, 2006 set (AID 1141); details: SteadyGlo luminescence, 30 min, higher = more signal, called active from +8 up or from −8 down;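 note: cell-free assay with purified firefly luciferase at 100 ng per well in PBS; test concentration not given here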
Luciferin 4-monooxygenase (Photinus pyralis), sequence (P08659 whole entry, looked up): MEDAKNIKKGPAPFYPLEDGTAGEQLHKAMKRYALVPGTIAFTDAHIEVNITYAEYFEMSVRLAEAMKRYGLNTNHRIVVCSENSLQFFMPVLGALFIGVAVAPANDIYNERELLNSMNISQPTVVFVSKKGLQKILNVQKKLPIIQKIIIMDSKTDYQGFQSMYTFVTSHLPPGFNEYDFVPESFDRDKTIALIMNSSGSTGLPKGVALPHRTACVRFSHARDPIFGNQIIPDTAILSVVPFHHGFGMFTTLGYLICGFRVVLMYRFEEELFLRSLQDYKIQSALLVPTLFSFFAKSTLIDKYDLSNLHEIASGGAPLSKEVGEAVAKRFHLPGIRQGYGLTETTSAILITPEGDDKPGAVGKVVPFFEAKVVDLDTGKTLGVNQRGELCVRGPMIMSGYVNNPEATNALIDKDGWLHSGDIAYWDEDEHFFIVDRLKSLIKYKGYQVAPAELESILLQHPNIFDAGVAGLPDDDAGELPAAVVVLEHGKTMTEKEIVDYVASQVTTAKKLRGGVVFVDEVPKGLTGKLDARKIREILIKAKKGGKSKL

SMILES	composite z-score [1]	composite Z-score [2]	composite z-score [3]	composite z-score [4]	composite z-score [5]	composite z-score [6]	composite z-score [7]	composite z-score [8]	composite z-score [9]	composite z-score [10]	composite z-score [11]	composite z-score [12]	composite z-score [13]	composite z-score [14]	composite z-score [15]	composite z-score [16]	z-score [17]	composite z-score [18]	composite z-score [19]	z-score [20]
COc1cc2c(cc1OC)CN(C(=O)[C@@H]1[C@H]3C(=O)O[C@H](c4ccccc4)[C@H](c4ccccc4)N3[C@H](c3ccc(O)cc3)[C@@]13C(=O)Nc1ccc(C#CC4=CCCCC4)cc13)CC2	0.833	-0.0662 (inactive)	0.0522	-0.0142	0.5	1.49	0.453	1.3	0.153	1.1	1.76	1.19	0.453	0.863	1.08	0.493	-0.637	1.46	1.06	-1.33 (inactive)
CO[C@H]1O[C@H](CO)[C@@H](OC(=O)Nc2cccc(F)c2)[C@H](OC(=O)c2cc3ccccc3[nH]2)[C@H]1OC(=O)c1cc2ccccc2[nH]1	0.467	-0.0925 (inactive)	-0.0048	-0.132	0.209	0.799	0.337	-0.537	-0.332	-0.732	-0.371	-0.486	0.23	0.836	0.498	-0.234	-0.68	0.379	0.513	-0.635 (inactive)
COc1ccc(CCNC(=O)[C@@H]2c3ccccc3C(=O)N(C(C)C)[C@H]2c2ccc(CO)cc2)cc1	-1.09	1.13 (inactive)	-0.209	-0.132	0.722	1.42	-0.362	-0.139	-1.87	-0.574	-1.32	-0.878	-0.736	-1.3	-1.27	-0.934	2.71	-2.21	-1.74	-0.897 (inactive)
C=CCNC(=O)[C@@H]1[C@H]2C(=O)O[C@H](c3ccccc3)[C@H](c3ccccc3)N2[C@H](c2ccc(OCCO)cc2)[C@@]12C(=O)Nc1ccc(C#CC3=CCCCC3)cc12	0.806	0.653 (inactive)	0.0493	-0.145	0.512	1.33	0.402	1.3	0.0821	1.14	1.15	1.23	1.08	0.972	1.1	0.582	-1.56	1.11	0.898	-0.806 (inactive)
[N-]=[N+]=NCc1ccccc1[C@H]1OC(c2ccc(OCCCO)cc2)=N[C@@]1(CCS(=O)(=O)c1ccccc1)C(=O)O	0.952	0.177 (inactive)	0.212	-0.118	0.754	2.12	0.0621	0.367	-0.692	0.399	0.583	0.667	0.476	1.03	0.0192	-0.119	-0.959	-0.182	0.169	-6.31 (inactive)
CC(C)N1C(=O)[C@@]2(Cc3ccccc31)c1ccccc1C(=O)N(Cc1ccccc1)[C@H]2c1ccc(CO)cc1	-0.103	-0.289 (inactive)	-0.118	-0.205	-0.224	0.0227	1.79	0.316	0.702	-0.0679	2.84	-0.299	-0.0689	-0.375	0.848	0.203	0.591	0.13	-0.622	-0.52 (inactive)
COc1c(C)cc(-c2cc3c(c(CCc4ccccc4)n2)[Si](C(C)C)(C(C)C)O[C@H]3c2ccccc2)cc1C	-0.0598	0.123 (inactive)	-0.0728	-0.14	-0.121	0.463	-0.153	-0.423	-0.2	0.398	-0.439	-0.425	-0.191	-0.543	0.029	-0.278	0.386	0.268	0.183	-0.183 (inactive)
COC(=O)[C@]1(Cc2ccccc2N=[N+]=[N-])N=C(c2ccc(OCCCO)cc2)O[C@@H]1c1ccccc1CN=[N+]=[N-]	-0.836	0.636 (inactive)	0.169	-0.0439	0.483	1.36	-0.0388	1.27	0.232	0.844	0.335	1.12	2.02	0.206	1.07	1.38	-0.199	0.182	0.0031	-0.232 (inactive)
CN(C)CCCCCCNC(=O)[C@@H]1C[C@@H]2C(=O)N[C@@H](CCCC[N+](C)(C)C)C(=O)N2[C@@H]1c1cccc(OCCO)c1	0.792	1.88 (inactive)	-0.155	-0.0495	0.321	0.617	0.98	-0.311	-0.0783	0.566	2.34	0.13	-0.159	0.104	0.704	0.645	0.417	-0.601	0.853	-2.44 (inactive)
O=C(CS)NCCCCCCNC(=O)[C@H]1C[C@H]2C(=O)NCC(=O)N2[C@H]1c1cccc(OCCO)c1	-0.509	0.54 (inactive)	0.191	-0.0995	0.458	1.37	0.122	0.221	0.283	0.966	1.64	0.245	0.128	0.65	1.35	1.56	-0.698	0.47	-0.152	0.057 (inactive)
C=C(COC)/C(=C/C[C@@H](OC(=O)c1ccncc1)c1ccccc1OCCO)c1cnc2ccccc2c1	0.57	0.341 (inactive)	0.265	-0.0762	0.962	0.562	0.475	1.3	1.38	1.22	1.27	1.17	0.276	0.848	1.47	1.6	1.5	1.56	1.39	-1.17 (inactive)
